High-throughput results as filed in PubChem.
Shown are actives, neighbours in structure and some others; about 2.4% of the full set was active somewhere.
GLS inh: qHTS for Inhibitors of Glutaminase (GLS). Glutaminase kidney isoform, mitochondrial (Homo sapiens), O94925. GLS enzymatic activity, qHTS titration. Potency, µM (doses to about 45.5 µM), without a hit: top-dose activity change, negative = inhibition, usual class: inhibitors. 410,000 compounds, 0.21% hits. AID 624170, 2012; note: % is set by controls: 0 for no effect and ±100 for the full control effect
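Compounds were pin-transferred onto hKGA, after which L-glutamine (1 mM solution) and a detection mix of glutamate oxidase, HRP and Amplex Red were added. Initial and 30 min RT fluorescence reads were collected.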
POLI inh: qHTS for Inhibitors of Polymerase Iota. DNA polymerase iota (Homo sapiens), Q9UNA4. 390,000 compounds, 1% hits. AID 588590, 2011. Pol iota fluorescent replication assay, 10 min. Potency, µM (series often up to 115 µM), for the others: top-dose activity, negative = inhibition, usual class: inhibitors
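Pol iota at 10 nM preincubated 15 min with compounds at room temperature; reaction started with fluorescent substrate, 50 nM final. Fluorescence read kinetically at 0 and 10 min; buffer-only wells as negative control.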
POLH inh: qHTS for Inhibitors of Polymerase Eta | DNA polymerase eta (Homo sapiens), Q9Y253 | recombinant Pol eta, fluorescent DNA replication assay | Potency, µM (titrated, usually from 114 µM), inactives show at the highest dose activity change, negative = inhibition, hits mostly inhibitors | 390,000 compounds, 1.2% hits | AID 588591, 2011; note: % is set by controls: 0 for no effect and ±100 for the full control effect
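Pol eta (10 nM) was preincubated with compounds for 15 min at room temperature, after which fluorescent replication substrate (50 nM final) was added to start the reaction. Fluorescence was read kinetically at 0 and 10 min.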
POLK inh: qHTS for Inhibitors of Polymerase Kappa. DNA polymerase kappa (Homo sapiens), Q9UBT6. purified Pol kappa, fluorescent DNA synthesis assay, 10 min. Potency, µM (highest dose often 107 µM), inactives show top-dose activity, negative = inhibition, most hits filed as inhibitors. 400,000 compounds, 0.53% hits. AID 588579, 2011; note: % is set by controls: 0 for no effect and ±100 for the full control effect
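Activity was followed as the change in fluorescence between reads at 0 and 10 min after starting the reaction with 50 nM substrate. Beforehand, 10 nM polymerase had been preincubated with compound for 15 min at room temperature.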
POLB inh: qHTS Assay for Inhibitors of DNA Polymerase Beta. AID 485314, 2010. Potency, µM (top dose mostly 114 µM), inactives show at the top dose activity change, negative = inhibition, most hits filed as inhibitors. P06746. 340,000 compounds, 1.3% hits. Pol beta primer extension/strand displacement, fluorescence kinetic; note: % is set by controls: 0 for no effect and ±100 for the full control effect
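Reaction started by 50 nM substrate onto compound-treated Pol beta (10 nM, 15 min preincubation, room temperature); plates read at 0 min and 10 min. Normalized concentration-effect data fitted by four-parameter Hill equation.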
APEX1 inh: qHTS Assay for Inhibitors of the Human Apurinic/apyrimidinic Endonuclease 1 (APE1). recombinant APE1, TAMRA/BHQ-2 abasic DNA cleavage fluorescence. Potency, µM (doses to about 65.8 µM), without a hit: top-dose activity change, negative = inhibition, most hits filed as inhibitors. 350,000 compounds, 0.35% hits;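 note: plate controls were vehicle for no effect and reference inhibitor for full effect; nearly all actives have a fitted effect of over 55% in size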
Target sequence (P27695 whole entry, looked up): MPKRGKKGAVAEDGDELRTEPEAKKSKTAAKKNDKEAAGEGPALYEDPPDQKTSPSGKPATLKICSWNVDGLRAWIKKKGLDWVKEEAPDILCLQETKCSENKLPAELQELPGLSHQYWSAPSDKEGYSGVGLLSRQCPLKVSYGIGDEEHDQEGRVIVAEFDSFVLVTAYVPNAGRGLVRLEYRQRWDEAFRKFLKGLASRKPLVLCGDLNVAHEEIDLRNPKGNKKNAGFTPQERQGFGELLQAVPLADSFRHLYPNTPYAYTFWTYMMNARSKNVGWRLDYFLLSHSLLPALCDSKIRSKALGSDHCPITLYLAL
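Substrate: short duplex with […] THF abasic site, 5'-TAMRA and 3'-BHQ-2, 50 nM final. APE1 at 0.75 nM, preincubated 15 min RT with compound. Fluorescence increase from first to third read measured activity.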
* marks the source's active call; other numbers are inactive results; ? = inconclusive; nt = no result shown; ! = not active in a repeat; [ ] = dose if it differs, or a comment. Calls come from the whole dose curve; as a rule, active = well fitted curve in the direction sought with a large enough effect; inconclusive = small, poorly fitted or top-dose-only effect, or another doubt; inactive = no such curve, though single readings can be large; an effect the other way counts as inactive or inconclusive. Potency is the fitted concentration of half-maximal effect.

SMILES | GLS inh | POLI inh | POLH inh | POLK inh | POLB inh | APEX1 inh
O=C(COC(=O)c1ccc([N+](=O)[O-])s1)Nc1ncc(C(F)(F)F)cc1Cl | -4.7% | ? | 35.5µM* | -40.4% | ? | ?
COc1ccc(CCNCC(=O)Nc2ccc(OC(F)(F)F)cc2)cc1OC | -1.9% | -22.3% | -12.4% | -10.4% | -10.0% | 44.3%
CCOc1cc(/C=C/c2cccc[n+]2C)ccc1OCC(=O)Nc1ccc(C)cc1 | -9.4% | ? | -19.7% | ? | 12.6µM* | 16.3%
Cc1ccc(CN2CC(C(=O)N3CCN(c4ccccc4O)CC3)CC2=O)cc1 (stereo unspecified) | 7.08µM* | 70.9% | -11.8% | -7.6% | nt | 3.7%
O=C1c2ccccc2C(=O)c2c1cccc2N(CCO)CCO | -0.6% | 41.9% | -25.2% | -7.7% | 18.6% | 6.7%
Cc1ccc(/C=C2\S/C(=N/S(=O)(=O)c3cccs3)NC2=O)cc1 | ? | 39.8µM* | 25.1µM* | -34.2% | 1.8% | 0.3%
Cc1cc(C)n(/N=C/c2ccco2)c(=O)c1C#N | -10.5% | ? | -15.6% | -12.7% | 39.8µM* | ?
CC(C)N1CCc2c(sc(N)c2C#N)C1 | 14.1µM* | 41.0% | -9.6% | 3.7% | 29.9% | 9.8%
C=CCNC(=O)CN1CCC(O)(c2ccc(F)cc2)CC1 | 24.5% | 100µM* | -13.5% | -9.8%[60.1 µM] | -1.9% | 0.1%
O=C(CSc1nccn1Cc1ccc(Cl)cc1)Nc1ccc2c(c1)OCCO2 | -6.5% | 6.8% | -15.7% | -2.8%[60.1 µM] | 7.3% | nt
Nc1ccc(/C=C2\C=Cc3ccccc32)cc1 | nt | 9.5% | nt | -8.3% | nt | nt
CCOC(=O)C1CCN(c2cc3c(cc2NC(=O)c2ccc(OC)c(OC)c2)n(C)c(=O)n3C)CC1 | -5.1% | 30.1% | 50.1µM* | -7.6% | 60.8% | -10.7%
O=[N+]([O-])c1ccc(Nc2nc(N/N=C/c3cccc(F)c3)nc(N3CCCC3)n2)cc1 | 4.1% | 2.3% | -13.9% | -6.5% | 0.8% | ?
CCCS(=O)(=O)N1CCN(Cc2ccccc2OCC)CC1 | 12.0% | 6.8% | -3.5% | -8.6% | 89.1µM* | -2.7%
O=C(CSc1c2c(nc3ccc(Cl)cc13)CCCC2)N1CCN(C(=O)c2ccco2)CC1 | -1.4% | 20µM* | -5.7% | ? | nt | nt
O=C(Nc1nnc(-c2ccco2)o1)c1ccc(N2C(=O)CCC2=O)cc1 | 32.8% | 22.4µM* | -3.5% | -32.0% | ? | 5.9%
Cc1ccc(/C=C2/SC(=S)N(CCC(=O)N3CCN(C)CC3)C2=O)cc1 | -9.0% | 74.9% | -17.2% | -14.7% | 7.6% | 12.4%
Cc1nn(-c2ccccc2)c(C)c1C(=O)OCC(=O)NC(=O)NC1CCCC1 | 6.3% | 1.5% | -8.0% | -2.3% | -6.4% | -7.2%
COc1ccc(O)c(/C=N/NC(=O)c2ccc(CSc3nc(C)cc(C)n3)cc2)c1 | 2.2% | ? | ? | ? | 25.1µM* | -11.1%
CCOc1ccc(NC(=O)NNC(=O)c2ccc(CC)s2)cc1 | 0.4% | ? | -7.8% | -17.2% | 79.4µM* | 1.5%
Cc1ccc(/C=N/n2c(C)cc(C)c(C#N)c2=O)o1 | 0.4% | 2.0% | -15.7% | -1.3% | -0.6% | 3.6%
CCCN1CNc2c(c(=O)[nH]c(=S)n2CCc2cccc(Cl)c2Cl)C1 | nt | -24.0% | nt | -21.6% | nt | nt
COc1cc(C2c3c(oc4ccccc4c3=O)C(=O)N2c2nccs2)ccc1O (stereo unspecified) | 15.5% | 3.2% | 79.4µM* | -6.3% | -22.0% | -1.6%
O=[N+]([O-])c1ccc(NCCc2ccccc2)c(Br)c1 | -11.6% | -2.2% | -20.8% | -4.4% | 79.4µM* | -7.1%
CCOc1cc(/C=C\c2nc(O)c([N+](=O)[O-])c(=O)[nH]2)ccc1OC(C)C | 7.7% | 31.4% | -21.4% | -1.0% | 45.6% | -2.2%
SMILES | GLS inh | POLI inh | POLH inh | POLK inh | POLB inh | APEX1 inh
COC(=O)c1scc(C)c1N1C(=O)c2ccccc2C1=O | 8.7% | ? | 0.7% | -2.4% | ? | -0.4%
O=C(NC(=S)NNC(=O)c1ccco1)c1ccccc1 | 35.8% | 43.5% | -18.6% | -12.6% | -9.0% | 11.3%
CCn1c(N)nc2c1c(=O)n(C)c(=O)n2C | 24.2% | 30.5% | -1.1% | 4.9% | -19.5% | 3.3%
CN1CCN(CC(O)COc2ccc(C(=O)O)cc2)CC1 (stereo unspecified) | 5.2% | 120.7% | -17.6% | -7.7% | 2.0% | 6.2%
O=C(Nc1ccccc1Cl)c1ccc2nccnc2c1 | 2.9% | ? | ? | ? | 36.1% | 1.5%
C[C@@H](Oc1ccccc1)c1nnn(Cc2ccccc2)c1-c1c([C@@H](C)Oc2ccccc2)nnn1Cc1ccccc1 | -2.3% | -18.3% | 1.0% | -6.1% | ? | -2.6%
Cc1ccc(Cn2c(=S)[nH]c3ccccc3c2=O)cc1 | -1.9% | -10.4% | -3.7% | 15.5% | 24.6% | 4.4%
O=C(NCCn1cc(SCc2ccccc2)c2ccccc21)c1cccs1 | 10.4% | 89.1µM* | -18.5% | ? | 16.5% | nt
O=C(NCc1ccco1)C1CCN(C(=O)c2cc3sccc3n2Cc2ccc(F)cc2)CC1 | -12.0% | 0.2% | -8.0% | -6.3% | -0.8% | 0.7%
CCCn1c(SCC(=O)Nc2nnc(-c3ccccc3)s2)nnc1-c1ccccn1 | 0.6% | ? | ? | -9.7% | 22.4µM* | 7.3%
COc1ccc(Cl)cc1NC(=O)CSc1nnc2[nH]c(=O)cc(-c3ccccc3)n12 | 21.6% | 1.0% | 89.1µM* | -2.2%[60.1 µM] | 6.0% | nt
COc1ccc(NC(=O)C2CCCN(S(=O)(=O)c3ccc4c(c3)CCCN4C(C)=O)C2)cc1 (stereo unspecified) | 2.6% | 79.4µM*! | 19.3% | -16.5% | 4.2% | -12.5%
